# Source: PubChem BioAssay (National Center for Advancing Translational Sciences (NCATS))
# ELG1 DNA repair – blocks ELG1-dependent DNA repair in HEK293T cells; Potency, µM (highest dose often 46.1 µM), inactives show at the top dose activity change, negative = inhibition, hits mostly inhibitors; HEK293T ELG1-luciferase reporter, luminescence, 16 h; DNA damage induced by 5-fluorouridine; hit rate 2.3% among 330,000; note: % is set by controls: 0 for no effect and ±100 for the full control effect; nearly all actives have a fitted effect of over 55% in size
#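 5-Fluorouridine DNA damage + compound/DMSO, 2,000 cells/well, 16 h, 37 °C/5% CO2. ONE-Glo, 30 min RT, luminescence. Readout = decrease in reporter signal.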
# SW480 rereplic – induces DNA re-replication in SW480 colon adenocarcinoma cells; hit rate 1.8% among 340,000; Potency, µM (titrated, usually from 46.1 µM), for the others: at the top dose re-replication activation, usual class: activators; SW480 DNA re-replication, Hoechst DNA content imaging, 48 h; AID 624297; note: % of control where 0% means no effect; nearly all actives have a fitted effect of over 55% in size
#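 Quantitative HTS format with DMSO vehicle controls; 48 hr drug incubation at 37 C, then 40 min Hoechst staining and scanning imager measurement at 405 nm excitation.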
# Gal4-VP16 FLuc – inhibits Gal4-VP16 luciferase reporter, ROR gamma counter-screen | Drosophila S2 Gal4-VP16 UAS-luciferase, luminescence, 20 h | Potency, µM (top dose mostly 53.6 µM), for inactives: at the highest dose activity, negative = inhibition, most hits filed as inhibitors | hit rate 3.5% among 310,000 | AID 2546;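 note: Gal4-VP16 expression switched on by copper sulfate through the metallothionein promoter; % is set by controls: 0 for no effect and ±100 for the full control effect; nearly all actives have a fitted effect of over 50% in size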
# RORgamma inh – inhibitors of mouse ROR gamma transcriptional activity; Potency, µM (highest dose often 53.6 µM), for the others: at the highest dose activity change, negative = inhibition, actives largely listed as inhibitors; hit rate 5.4% among 310,000; AID 2551; P51450; Drosophila S2 Gal4-RORgamma UAS-luciferase reporter, 20 h; note: % is set by controls: 0 for no effect and ±100 for the full control effect; nearly all actives have a fitted effect of over 60% in size
# Target sequence (P51450 whole entry, looked up, the tested form may be a part): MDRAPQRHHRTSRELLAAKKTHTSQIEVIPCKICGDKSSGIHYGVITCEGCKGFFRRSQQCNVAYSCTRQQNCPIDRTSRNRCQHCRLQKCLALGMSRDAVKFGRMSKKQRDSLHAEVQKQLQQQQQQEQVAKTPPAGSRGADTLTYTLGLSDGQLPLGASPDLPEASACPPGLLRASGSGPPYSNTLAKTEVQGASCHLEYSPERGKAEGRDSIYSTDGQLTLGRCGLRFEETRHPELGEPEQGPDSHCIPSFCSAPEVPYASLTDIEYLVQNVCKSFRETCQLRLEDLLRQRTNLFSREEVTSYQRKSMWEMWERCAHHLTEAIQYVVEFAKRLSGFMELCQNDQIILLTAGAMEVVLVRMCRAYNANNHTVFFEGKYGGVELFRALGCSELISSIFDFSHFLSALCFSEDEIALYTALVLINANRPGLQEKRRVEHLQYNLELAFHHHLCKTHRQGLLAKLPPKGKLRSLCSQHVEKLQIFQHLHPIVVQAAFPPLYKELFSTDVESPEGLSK
#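 In this cell-based reporter format, copper sulfate (700 uM final) drives Gal4–ROR gamma fusion expression from a metallothionein promoter in Drosophila Schneider cells; compounds preincubated 1 hr, reporter read after 20 hr at ambient temperature.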
# MCF10A rereplic – induces DNA re-replication in MCF 10a normal breast cells; MCF 10A DNA re-replication, Hoechst nuclear intensity, 48 h; Potency, µM (top dose mostly 46.1 µM), for the others: at the top dose activity, positive = re-replication, most hits filed as activators; hit rate 2.9% among 350,000; AID 624296; note: % of control where 0% means no effect; nearly all actives have a fitted effect of over 50% in size
# Numbers without * were called inactive; ? = inconclusive; . = not tested or not shown; ! = a repeat was not active; [ ] = dose if it differs, or a comment. Sampled rows, rich in hits. Any-hit rate of the full collection: about 10%. Calls come from the whole dose curve; as a rule, active = well fitted curve in the direction sought with a large enough effect; inconclusive = small, poorly fitted or top-dose-only effect, or another doubt; inactive = no such curve, though single readings can be large; an effect the other way counts as inactive or inconclusive. Potency is the fitted concentration of half-maximal effect.
SMILES,ELG1 DNA repair,SW480 rereplic,Gal4-VP16 FLuc,RORgamma inh,MCF10A rereplic
Cc1ccc(Cn2c(C3CCCN3c3nc(-c4cc(Cl)c(N)c(Cl)c4)cs3)nc3cc(C(=O)NCCCO)ccc32)cc1 (centres undefined),.,17.0%[9.22 µM],.,.,?
Cc1ccc(NC(=O)c2c([N+](=O)[O-])c(C(C)(C)C)nn2C)cc1,-13.1%,-4.0%,3.0%,18.2%,5.5%
O=C(CCl)N(c1ccc(Cl)cc1)c1c[nH]c2ccccc12,25.9µM*,20.6µM*,10µM*,4.47µM*,2.59µM*
CCOC(=O)c1ccc(NC(=O)CSc2nc3c(c(=O)n2C)SC(C)C3)cc1 (centres undefined),20.6µM*,-5.0%,-23.2%,11.0%,2.3%
COc1cccc(-n2c(C)c3c(OC)cccc(=O)c3c2C)c1,12.5%,-0.8%,?,6.31µM*,?
CC(NCc1ccc([N+](=O)[O-])cc1)C1COc2ccccc2O1 (centres undefined),0.9%,-2.5%,0.9%,-0.7%,12.7%
Cc1ccc(NC(=O)c2ccc(NCc3ccco3)c([N+](=O)[O-])c2)cc1Cl,8.3%,2.1%,-19.3%,?,?
NC(=S)N=Nc1c(O)n(Cc2ccc(Br)cc2)c2ccccc12,?,8.2µM*,0.891µM*,0.794µM*,5.8µM*
COc1cccc(Cn2c(=O)c(CCc3ccccc3)nc3cnc(OC)nc32)c1,.,.,-4.4%,22.8%,.
Cc1cc(NCc2ccccn2)n2nc(C)c(-c3ccccc3)c2n1,23.1µM*,?,0.316µM*,0.708µM*,5.8%
CCOC(=O)c1[nH]c(C=O)c(C(=O)OCC)c1C,-10.5%,5.8µM*,-2.4%,15.9%,11.6µM*
Cc1ccc(-n2nnnc2CNC(=O)c2ccc([N+](=O)[O-])o2)cc1C,?,13µM*,.,.,?
Cc1cc(C)nc(-n2nc(C)cc2NC(=O)CN2CCCC2)n1,-13.1%,-131.9%,-13.3%,11.2µM*,4.9%
CSc1ncccc1C(=O)Nc1ncc(C)s1,?,-0.4%,-20.7%,11.2µM*,6.7%
S=c1[nH]nc(C2CCCCC2)n1/N=C/c1c(Cl)cccc1Cl,2.4%,-6.6%,?,?,?
CC(C)c1ccc(N2C(=O)CC(NNC(=O)c3cccnc3)C2=O)cc1 (centres undefined),15.2%,-3.3%,?,9.8%,4.3%
O=C(CCN1C(=O)/C(=C\c2ccccc2)SC1=S)Nc1ccc(C(=O)O)cc1,9.0%,-3.1%,26.3%,-13.9%,6.0%
Cc1c(C(=O)Nc2ccc3c(c2)OCCO3)sc2ncnc(N3CCCCC3C)c12 (centres undefined),?,-20.1%,25.5%,?,?
CCCC(C(=O)NC1CCCC1)N(C(=O)c1snc(C(N)=O)c1N)c1ccc(F)cc1 (centres undefined),-1.8%,12.3%,-0.4%,7.0%,?
COc1ccc(N=C(c2ccccc2)c2c(C)[nH]n(-c3ccccc3)c2=O)c(OC)c1,?,-3.9%,-11.0%,-20.1%,13.5%
Cc1nc(N2CCN(c3ccccn3)CC2)c2c(C)c(C(=O)Nc3ccc(F)cc3F)sc2n1,11.6µM*,?,1.4%,?,?
COc1ccc(N(C(=O)Cn2nnc(-c3ccc(F)cc3)n2)C(C)C(=O)NC2CCCC2)cc1 (centres undefined),?,?,-6.3%,32.5%,17.3%
Cc1nc(-c2ccccn2)nc(N(C)c2ccccc2)c1Cl,?,-5.8%,1.58µM*,0.316µM*,3.1%
CC1CCN(c2c(NCc3ccc(C(=O)N4CCc5ccccc54)cc3)c(=O)c2=O)CC1,?,6.51µM*,-1.9%,?,3.66µM*
O=C1OC(Nc2ncccn2)c2ccccc21 (centres undefined),-3.6%,0.1%,1.0%,-6.0%,1.2%
SMILES,ELG1 DNA repair,SW480 rereplic,Gal4-VP16 FLuc,RORgamma inh,MCF10A rereplic
COc1cc(C(=O)Nc2nc3ccccc3s2)ccc1OCc1c(C)noc1C,?,16.4µM*,-2.7%,?,?
O=C(Nc1ncc(Cc2cccc(C(F)(F)F)c2)s1)c1ccc(-c2cccc([N+](=O)[O-])c2)o1,11.6µM*,1.9%,4.47µM*,7.08µM*,?
Cc1c(Br)c([N+](=O)[O-])nn1CC(=O)N1CCN(C23CC4CC(CC(C4)C2)C3)CC1,2.9%,76.2%,-2.4%,-10.3%,21.4%
CCOC(=O)[C@H]1[C@H]2COc3ccccc3[C@@H]2N2C(=O)CN(Cc3ccc(C)cc3)C(=O)[C@@]12C,1.9%,8.1%,.,.,0.6%
O=C(Nc1nc(=O)c2ccccc2s1)c1ccc(F)cc1,?,-3.4%,2.82µM*,7.08µM*,?
COCCN(C(=S)Nc1ccccc1C)C(C)c1ccco1 (centres undefined),0.0%,0.7%,6.8%,?,-2.1%
COc1ccc(/C=N/Nc2ncnc3sc4c(c23)CCCC4)cc1OC,-26.1%,?,3.98µM*,3.16µM*,?
Cc1ccc2c(c1)c(N=NC(N)=S)c(O)n2Cc1ccccc1,15.9%,-0.3%,2.51µM*,1.58µM*,13.8%
O=C(NCCN1CCOCC1)c1ccc2c(c1)N(Cc1cccc(F)c1)C(=O)c1ccccc1S2,?,-14.3%,0.1%,33.2%,11.0%
O=C(N/N=C/c1ccc(OC(=O)c2ccc([N+](=O)[O-])cc2)cc1)c1cccnc1,4.9%,-1.2%,5.0%,-10.5%,0.2%
CCCS(=O)(=O)c1c(S(=O)(=O)CCC)c2cnccn2c1C(=O)c1ccc(OC)cc1,-1.7%,12.3%,2.6%,23.8%,?
O=c1c(Cc2c(F)cccc2Cl)c(O)ccn1CCc1ccccn1,0.9%,-14.2%,-17.1%,-3.6%,3.9%
CCN(CC)S(=O)(=O)c1cc(NC(=O)CCNC(=O)c2ccco2)ccc1C,-8.6%,-1.6%,6.1%,2.0%,-24.3%
Cc1sc(NC(=O)c2ccco2)c(C(c2cccnc2)N2CCN(C)CC2)c1C (centres undefined),-1.9%,-3.5%,5.5%,20.5%,?
CCN1CCN(c2ccc(NC(=O)c3cccc(S(=O)(=O)N4CCCC4)c3)cc2)CC1,12.0%,2.1%,.,.,?
CCC(C)NC(=O)c1cn(-c2cccc(OC)c2)c(=O)c2ccccc12 (centres undefined),5.8%,-10.2%,2.4%,-40.7%,1.8%
Cc1cc(NC(=O)CCSc2nc(-c3ccco3)cc(C(F)(F)F)n2)n(-c2ccccc2)n1,25.9µM*,-3.7%[9.22 µM],20.4%,?,15.5%
Cc1ccc(NC(=O)CCn2ccc([N+](=O)[O-])n2)nc1,-13.5%,-6.0%,-13.0%,-1.3%,?
N#C/C(=C\c1cn(Cc2ccccc2F)c2ccccc12)C(=O)NCc1ccco1,-0.7%,29.7%,-19.2%,-38.0%,18.4µM*
CCOC(=O)C1CCN(S(=O)(=O)c2cccc(-c3cn4cc(C)ccc4n3)c2)CC1,?,-3.7%[9.22 µM],17.8µM*,-18.7%,1.7%
O=c1c(Cl)c(NCCCO)cnn1-c1nc2ccccc2[nH]1,?,?,3.55µM*,5.01µM*,2.91µM*
